# From PubChem
# An excerpt weighted towards active compounds, which were near 12% of everything screened.
# HP1b chromo inh: HP1-beta chromodomain-methylated histone interaction inhibition. P83916. AlphaScreen HP1-beta / biotin-H3K9me3 peptide binding. Potency, µM (titrated, usually from 114 µM), for the others: top-dose activity change, negative = inhibition, actives largely listed as inhibitors. hit rate 0.56% among 390,000; further: nearly all actives have a fitted effect of over 70% in size
#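 Compound inhibition of the preformed complex between 50 nM HP1-beta and 50 nM biotinylated H3K9me3 peptide was read by AlphaScreen. Buffer was PBS pH 7.4 with 0.01% Tween-20. Incubations ran 30 min at room temperature, with 10 ug/mL donor/acceptor beads.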
# Sfp PPTase inh: inhibitors of Bacillus subtilis Sfp phosphopantetheinyl transferase. Biochemical Sfp PPTase activity, qHTS. Potency, µM, inactives show largest response in the series, negative = inhibition, usual class: inhibitors. hit rate 3.5% among 310,000. AID 1490;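 further: the enzyme is Sfp with the accession as filed and its product quenches rhodamine fluorescence; 0% = enzyme reaction without inhibitor and -100% = no enzyme wells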
#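 Compounds were incubated with enzyme (final 15 nM) for 15 min at room temperature before substrate addition started the reaction. Fluorescence at 525 nm excitation, 598 nm emission was recorded immediately and after 30 minutes.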
# JMJD2A Tudor: JMJD2A Tudor domain (human) inhibition. O75164. AlphaScreen JMJD2A-Tudor / H3K4me3 peptide binding. Potency, µM (highest dose often 114 µM), inactives show at the highest dose activity change, negative = inhibition, hits mostly inhibitors. hit rate 4.4% among 390,000; further: on the % scale 0 is the no-effect control and ±100 the full control effect; nearly all actives have a fitted effect of over 50% in size
# G9a inh: blocks human histone lysine methyltransferase G9a. Potency, µM (top dose mostly 102 µM), for the others: at the top dose activity, negative = inhibition, usual class: inhibitors. G9a H3K9 monomethylation, AlphaScreen, 2 h. hit rate 8.8% among 350,000; further: on the % scale 0 is the no-effect control and ±100 the full control effect; nearly all actives have a fitted effect of over 75% in size
#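 Signal arises when biotinylated H3K9 peptide, once monomethylated, bridges streptavidin donor and antibody-captured acceptor beads. Enzyme at 20 nM was preincubated 15 min with test compounds; peptide 500 nM and SAM 20 uM then reacted for 2 h.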
# L3MBTL1 inh: blocks human L3MBTL1; AlphaScreen L3MBTL1–H3K9me1 peptide binding; Potency, µM (highest dose often 57.1 µM), without a hit: top-dose activity, negative = inhibition, hits mostly inhibitors; hit rate 0.66% among 230,000; further: on the % scale 0 is the no-effect control and ±100 the full control effect; nearly all actives have a fitted effect of over 60% in size
# Target sequence (Q9Y468 whole entry, looked up): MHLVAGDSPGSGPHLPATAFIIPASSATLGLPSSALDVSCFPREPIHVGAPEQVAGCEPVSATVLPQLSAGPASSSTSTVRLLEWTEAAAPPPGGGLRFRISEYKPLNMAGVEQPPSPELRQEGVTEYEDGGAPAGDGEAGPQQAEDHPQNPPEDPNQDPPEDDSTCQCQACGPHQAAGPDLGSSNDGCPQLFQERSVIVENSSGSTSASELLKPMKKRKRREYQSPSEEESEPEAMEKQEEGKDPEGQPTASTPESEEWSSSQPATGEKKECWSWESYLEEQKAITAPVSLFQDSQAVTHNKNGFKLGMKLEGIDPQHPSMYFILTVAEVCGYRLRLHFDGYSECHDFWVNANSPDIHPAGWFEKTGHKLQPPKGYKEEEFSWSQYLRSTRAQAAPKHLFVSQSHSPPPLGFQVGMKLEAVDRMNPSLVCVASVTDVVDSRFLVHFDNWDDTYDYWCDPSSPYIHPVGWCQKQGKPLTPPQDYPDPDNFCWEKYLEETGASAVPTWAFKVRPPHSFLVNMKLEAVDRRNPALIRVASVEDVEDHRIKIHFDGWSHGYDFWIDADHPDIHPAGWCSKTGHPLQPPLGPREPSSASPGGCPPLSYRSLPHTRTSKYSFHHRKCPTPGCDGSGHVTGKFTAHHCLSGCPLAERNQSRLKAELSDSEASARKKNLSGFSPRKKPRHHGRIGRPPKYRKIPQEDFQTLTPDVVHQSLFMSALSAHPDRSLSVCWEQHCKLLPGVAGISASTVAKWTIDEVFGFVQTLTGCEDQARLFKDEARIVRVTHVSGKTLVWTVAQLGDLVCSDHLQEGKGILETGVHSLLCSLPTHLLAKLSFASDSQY
#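 AlphaScreen assay: L3MBTL1 (50 nM final) was preincubated 30 min at room temperature with biotinylated H3(1-15)K9me1 peptide (75 nM final), then 30 min with library compounds; streptavidin donor and nickel chelate acceptor beads (10 ug/mL final) added, 30 min dark.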
# BAZ2B block: inhibitors of human BAZ2B bromodomain. Q9UIF8. AlphaScreen BAZ2B-H3K14Ac peptide displacement. Potency, µM (doses to about 114 µM), inactives show at the top dose activity change, negative = inhibition, usual class: inhibitors. hit rate 4.4% among 360,000; further: on the % scale 0 is the no-effect control and ±100 the full control effect; nearly all actives have a fitted effect of over 60% in size
#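 Protein-peptide AlphaScreen: BAZ2B 50 nM, b-H3K14Ac 50 nM, 1x PBS pH 7.4 + 0.01% Tween-20. Preincubation 30 min RT; cpd 30 min RT (top 110 uM); beads 20 min RT, light-protected.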
# Active calls of the source: *; ? = inconclusive; . = not tested or not shown; [ ] = another dose, or the depositor's remark. The call rests on the fitted dose curve; in most records, active means well fitted curve in the direction sought with a large enough effect; inconclusive means small, poorly fitted or top-dose-only effect, or another doubt; inactive means no such curve, though single readings can be large; an effect the other way counts as inactive or inconclusive. Potency means the concentration at half of the fitted maximal effect.
SMILES,HP1b chromo inh,Sfp PPTase inh,JMJD2A Tudor,G9a inh,L3MBTL1 inh,BAZ2B block
CCN(CC)c1ccc(/C=N/O)cc1,18%,18%,-22%,?,-5%,-28%
O=S(=O)([O-])CCC[n+]1c(/C=C\Nc2ccccc2)oc2ccc(-c3ccccc3)cc21,.,-3%,.,-35%,?,79µM*
CCOc1ccc(NC(C)c2cc(Cl)ccc2O)cc1 (stereo unspecified),?,20%,?,40µM*,?,35µM*
Cc1cc(C)c(C)c(OCC(O)CN2CCN(c3ccccn3)CC2)c1 (stereo unspecified),19%,0%,-26%,79µM*,.,?
Cc1ccc(-c2nc(SC(C)C(=O)c3c(N)n(C)c(=O)n(C)c3=O)n[nH]2)cc1 (stereo unspecified),23%,.,-10%,45µM*,-3%,12%
CCOc1cc(C2NC(=O)c3c(sc4c3CCN(C)C4)N2)ccc1OC(=O)c1ccc(Br)cc1 (stereo unspecified),53%,.,-8%,-1%[59 µM],.,4%
COc1ccc(CCNC(=O)CN2CCC(C(N)=O)CC2)cc1,19%,-14%,11%[57.1 µM],29%,12%,13%
CCSc1nnc(SCC(=O)NC2CCCCC2)s1,17%,.,-14%,7%[2.33 µM],7%,8%
O=C(CSc1ccc2nnc(-c3cccnc3)n2n1)NCc1ccco1,40%,50µM*,-6%,79µM*,.,-32%
N#C/C(=N\Nc1cccc(Cl)c1)C(=O)c1ccccc1,?,12%,?,25µM*,-8%,45µM*
O=C(NN=C1CCCCCCC1)C(=O)NC1CCCCC1,22%,6%,-11%,-1%[59 µM],-6%,-1%
O=C(CSCc1cccc(Br)c1)N=Nc1c(O)[nH]c2ccccc12,1%,-9%,-18%[57.1 µM],21%[0.0925 µM],-7%,50µM*
Oc1c(C(c2ccccn2)N2CCC(Cc3ccccc3)CC2)cc(Cl)c2cccnc12 (stereo unspecified),?,?,50µM*,3.5µM*,.,50µM*
Cc1nc2c(C)cccn2c1/C(O)=C1\C(=O)C(=O)N(CCN2CCOCC2)C1c1cccs1 (stereo unspecified),2%,-6%,?,20µM*,-2%,?
Cc1oc(-c2ccccc2F)nc1CS(=O)CC(=O)NC1CCCC1 (stereo unspecified),57%,-3%,-22%,?,.,-5%
CC(Sc1nnnn1-c1cccc(F)c1)C(=O)NC1CCCC1 (stereo unspecified),13%,.,-13%,-5%[12.7 µM],-2%,5%
CC(=O)N=c1sccn1CC(O)c1ccc(Br)cc1 (stereo unspecified),24%,-4%,-13%,-2%,.,-7%
CCOc1ccc(N=Nc2cc(C(C)C)ccc2O)cc1,14µM*,6%,18µM*,20µM*,28µM*,5.6µM*
O=C(C1CCN(Cc2ccc(F)cc2)CC1)N(CCO)Cc1ccccc1,-23%,-3%,3.5µM*,?,1%,-16%
O=C(O)COc1nn(Cc2ccccc2)c2ccccc12,.,13%,.,-4%[12.7 µM],.,.
CCOC(=O)C1=C(CN2CCN(c3ccc(OC)cc3)CC2)NC(=O)NC1c1ccc(Cl)cc1 (stereo unspecified),?,.,13µM*,7.9µM*,.,.
COc1ccc(S(=O)(=O)NCC(c2ccc(N(C)C)cc2)N2CCCC2)cc1F (stereo unspecified),0%,.,-32%,-1%[12.7 µM],.,-36%
C=CCn1c(Oc2ccc(C=O)cc2OCC)nc2c1c(=O)n(C)c(=O)n2C,34%,5%,-31%,23%,.,-11%
CC1=C(C(=O)Nc2ccccc2C)C(c2ccc[nH]2)n2ncnc2N1 (stereo unspecified),-2%[57 µM],.,56µM*,-4%[59 µM],.,50µM*
Cc1ccc(-n2c(-c3ccccc3)nsc2=NC#N)cc1,-2%[57 µM],.,-2%[57.1 µM],.,.,.
SMILES,HP1b chromo inh,Sfp PPTase inh,JMJD2A Tudor,G9a inh,L3MBTL1 inh,BAZ2B block
COc1ncc2nc(-c3ccc(F)cc3)c(=O)n(C3CC3)c2n1,.,24%,.,8%[0.501 µM],.,.
Oc1ccc2ccccc2c1C=Nc1ccc(N2CCOCC2)cc1,?,-26%,50µM*,?,.,40µM*
CCc1n[nH]c(=S)n1/N=C/c1ccc(-c2ccc(Br)cc2)o1,50%,.,-15%,.,.,.
Cc1cc(O)c(C(C)C)cc1NC(=O)Nc1cc(Cl)ccc1Cl,?,.,45µM*,.,.,.
O=[N+]([O-])c1ccccc1CNC1CCCc2ccccc21 (stereo unspecified),?,-20%,28µM*,?,14%,56µM*
O=C(Nc1ccc(NC(=O)c2cccs2)cc1)c1cccs1,19%,8%,1%,-3%[59 µM],.,25%
Cc1sc(N/N=C/c2ccco2)nc1-c1ccccc1,-20%,-4%,?,?,-4%,?
O=C(NCCCN1CCCCCC1)C(c1ccccc1)C1CCCCC1 (stereo unspecified),.,0%,.,22%[59 µM],.,.
O=C(COC(=O)c1ccc(NS(=O)(=O)c2cccs2)cc1)NCc1ccco1,-21%,35µM*,-29%[11.4 µM],?,.,32µM*
CC(=O)/C=C\c1ccccc1OC(=O)c1cc2ccccc2oc1=O,23%,-5%,-12%,.,8%,-3%
COc1cccc(OCc2nnc(SCC(=O)N3c4ccccc4Sc4ccc(Cl)cc43)o2)c1,-17%,11%,8%,28µM*,5%,-6%
CCN(CC)c1ccc(S(=O)(=O)N2CCOCC2)cc1NC(=O)CSc1nncs1,5%,.,-3%,35µM*,-18%,11%
CC(=O)Nc1nc(COc2ccccc2)cs1,25%,9%,-5%,0%[59 µM],4%[11.4 µM],-5%
COc1ccc(CCNC(=O)C(=O)Nc2nccs2)cc1OC,26%,-26%,79µM*,?,2%,-1%
C#CCOCCOCCOCCNc1nc(N2CCN(C(=O)CCCCCCCCCCNC(=O)Cn3cc(C[C@@H](C)O)nn3)CC2)nc(N2CCN(C(=O)CCCCCCCCCCNC(=O)[C@H](CCCCN)n3cc(C[C@@H](C)CC)nn3)CC2)n1,?,.,79µM*,-49%[12.7 µM],0%,?
C=CCn1c(SCC#N)nc2cc(Cl)ccc2c1=O,28%[57 µM],.,5%[57.1 µM],.,.,.
Cc1ccc(N2CCN(/N=C/C(Cl)=C/c3ccccc3)CC2)cc1,23%,11%,-23%,1%,-4%,-11%
C=CCn1c(C)cc(C(=O)COC(=O)c2ccc(N)c([N+](=O)[O-])c2)c1C,-15%,7%,?,?,-3%,?
CCOC(=O)C(=O)C1=CN(Cc2ccccc2)C=C(C#N)C1,22%,5%,-6%,?,.,6%
N#CC1=C(N)Oc2c(oc(CO)cc2=O)C1c1ccsc1 (stereo unspecified),14%,50µM*,-16%[57.1 µM],32µM*,.,50µM*
CCOc1ccc(NC(=O)c2nc3nc(C)cc(C(F)F)n3n2)cc1,12%,.,-16%,5%[59 µM],.,-17%
COc1ccc(S(=O)(=O)Nc2cc3c4c(c2)CCC(=O)N4CCC3)cc1,24%,.,-3%,4%,0%,7%
